# Reference: PMC7862700, “An all-to-all approach to the identification of sequence-specific readers for epigenetic DNA modifications on cytosine”
# What was measured:
# Assay in all cases: DAPPL (digital affinity profiling via proximity ligation, sequencing); 10 mM Tris-HCl pH 7.5, 50 mM NaCl, 1 mM DTT, 4% glycerol, room temperature, 30 min; GST-TFs on glutathione beads, 16-mer random dsDNA library, 0.1% formaldehyde crosslink after washing; high values mean tight binding
# FLI1 = biological target: T1, FLI1 (Homo sapiens, UniProt Q01543 1-452); conditions: protein: recombinant; tags: N-terminal GST; dsDNA, one strand shown
# T1 sequence: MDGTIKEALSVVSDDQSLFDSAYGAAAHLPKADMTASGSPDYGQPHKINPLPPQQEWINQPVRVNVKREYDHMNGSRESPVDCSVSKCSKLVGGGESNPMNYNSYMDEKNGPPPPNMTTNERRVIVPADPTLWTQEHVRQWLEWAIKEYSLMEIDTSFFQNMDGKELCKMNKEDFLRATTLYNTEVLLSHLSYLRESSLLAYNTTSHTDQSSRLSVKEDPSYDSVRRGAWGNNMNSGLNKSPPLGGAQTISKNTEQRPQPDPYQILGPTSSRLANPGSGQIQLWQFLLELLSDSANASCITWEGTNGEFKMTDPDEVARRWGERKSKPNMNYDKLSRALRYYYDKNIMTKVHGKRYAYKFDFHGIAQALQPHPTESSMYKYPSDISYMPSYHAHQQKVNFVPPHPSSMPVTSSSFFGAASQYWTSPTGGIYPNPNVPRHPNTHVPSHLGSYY
# Summary of the method: (§1)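 Human transcription factors carrying a GST fusion were produced in yeast, bound to glutathione beads, tagged with DNA barcodes and pooled together with a tag-only sample. Each pool was held with 200 nmole of a random double-stranded 16-mer DNA library in Tris/NaCl/DTT/glycerol buffer for 30 min at room temperature, then washed, crosslinked in 0.1% formaldehyde, proximity-ligated with BsaI/T4 ligase (1 h, 37 °C), PCR-amplified and sequenced on an Illumina NextSeq500. Binding signal is the read frequency of each hexamer for a given factor divided by its frequency in the tag-only sample.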
# ELK1 = biological target: T2, ELK1 (Homo sapiens, UniProt P19419 1-428); conditions: protein: recombinant; tags: N-terminal GST; dsDNA, one strand shown
# T2 sequence: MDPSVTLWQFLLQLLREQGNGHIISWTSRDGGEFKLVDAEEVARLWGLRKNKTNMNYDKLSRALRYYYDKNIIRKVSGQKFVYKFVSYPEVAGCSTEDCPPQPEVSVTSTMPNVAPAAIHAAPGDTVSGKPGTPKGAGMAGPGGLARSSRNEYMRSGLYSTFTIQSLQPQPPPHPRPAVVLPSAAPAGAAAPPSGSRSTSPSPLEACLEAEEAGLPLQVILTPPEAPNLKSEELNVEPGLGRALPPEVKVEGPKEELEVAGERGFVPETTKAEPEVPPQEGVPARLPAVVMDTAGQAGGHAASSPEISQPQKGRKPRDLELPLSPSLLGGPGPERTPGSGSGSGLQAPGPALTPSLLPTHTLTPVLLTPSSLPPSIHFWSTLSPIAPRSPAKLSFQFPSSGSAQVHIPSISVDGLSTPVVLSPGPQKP
# Summary of the method: as §1
# GABPA = biological target: T3, GABPA (Homo sapiens, UniProt Q06546 1-454); conditions: protein: recombinant; tags: N-terminal GST; dsDNA, one strand shown
# T3 sequence: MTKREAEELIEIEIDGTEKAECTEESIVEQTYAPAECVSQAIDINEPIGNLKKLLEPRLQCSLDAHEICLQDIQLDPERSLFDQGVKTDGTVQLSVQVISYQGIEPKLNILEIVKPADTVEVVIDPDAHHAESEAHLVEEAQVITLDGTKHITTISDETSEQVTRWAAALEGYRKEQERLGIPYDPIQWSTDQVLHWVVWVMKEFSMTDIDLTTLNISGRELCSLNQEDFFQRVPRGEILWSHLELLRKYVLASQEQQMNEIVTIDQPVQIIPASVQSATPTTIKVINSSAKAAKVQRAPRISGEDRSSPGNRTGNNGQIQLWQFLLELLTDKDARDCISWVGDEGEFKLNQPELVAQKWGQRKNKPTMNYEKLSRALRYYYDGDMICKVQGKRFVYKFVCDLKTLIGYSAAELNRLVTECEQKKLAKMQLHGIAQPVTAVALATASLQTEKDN
# Summary of the method: as §1
# ERG = biological target: T4, ERG (Homo sapiens, UniProt P11308 1-479); conditions: protein: recombinant; tags: N-terminal GST; dsDNA, one strand shown
# T4 sequence: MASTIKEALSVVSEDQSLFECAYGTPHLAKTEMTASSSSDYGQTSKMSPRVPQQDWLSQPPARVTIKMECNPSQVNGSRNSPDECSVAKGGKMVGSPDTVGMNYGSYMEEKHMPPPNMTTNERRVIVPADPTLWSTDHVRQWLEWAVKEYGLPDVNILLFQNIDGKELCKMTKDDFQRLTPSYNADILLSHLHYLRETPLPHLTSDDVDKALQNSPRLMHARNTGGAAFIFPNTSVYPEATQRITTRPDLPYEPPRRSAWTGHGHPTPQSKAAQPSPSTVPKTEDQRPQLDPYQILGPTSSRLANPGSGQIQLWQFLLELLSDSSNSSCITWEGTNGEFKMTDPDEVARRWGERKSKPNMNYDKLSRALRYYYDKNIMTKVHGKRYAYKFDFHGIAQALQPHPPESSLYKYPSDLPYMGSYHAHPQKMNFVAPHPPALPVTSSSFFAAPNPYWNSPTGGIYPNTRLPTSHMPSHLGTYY
# Summary of the method: as §1
# ELF1 = ELF1 (Homo sapiens, UniProt P32519 1-619); conditions: protein: recombinant; tags: N-terminal GST; dsDNA, one strand shown
# Summary of the method: as §1
# EHF = biological target: T5, EHF (Homo sapiens, UniProt Q9NZC4 1-300); conditions: protein: recombinant; tags: N-terminal GST; dsDNA, one strand shown
# T5 sequence: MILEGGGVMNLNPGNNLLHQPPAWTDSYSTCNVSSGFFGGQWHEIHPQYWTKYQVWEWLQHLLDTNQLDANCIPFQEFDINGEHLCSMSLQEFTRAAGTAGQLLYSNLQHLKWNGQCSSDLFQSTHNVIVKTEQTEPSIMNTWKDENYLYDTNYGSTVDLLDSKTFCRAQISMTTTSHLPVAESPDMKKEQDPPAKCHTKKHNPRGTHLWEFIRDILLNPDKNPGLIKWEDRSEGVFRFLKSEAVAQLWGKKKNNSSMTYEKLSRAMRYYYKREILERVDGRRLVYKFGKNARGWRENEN
# Summary of the method: as §1
# SPI1 = SPI1 (Homo sapiens, UniProt P17947 1-270); conditions: protein: recombinant; tags: N-terminal GST; dsDNA, one strand shown
# Summary of the method: as §1
# SPIB = SPIB (Homo sapiens, UniProt Q01892 1-262); conditions: protein: recombinant; tags: N-terminal GST; dsDNA, one strand shown
# Summary of the method: as §1
# ELK3 = biological target: T6, ELK3 (Homo sapiens, UniProt P41970 1-407); conditions: protein: recombinant; tags: N-terminal GST; dsDNA, one strand shown
# T6 sequence: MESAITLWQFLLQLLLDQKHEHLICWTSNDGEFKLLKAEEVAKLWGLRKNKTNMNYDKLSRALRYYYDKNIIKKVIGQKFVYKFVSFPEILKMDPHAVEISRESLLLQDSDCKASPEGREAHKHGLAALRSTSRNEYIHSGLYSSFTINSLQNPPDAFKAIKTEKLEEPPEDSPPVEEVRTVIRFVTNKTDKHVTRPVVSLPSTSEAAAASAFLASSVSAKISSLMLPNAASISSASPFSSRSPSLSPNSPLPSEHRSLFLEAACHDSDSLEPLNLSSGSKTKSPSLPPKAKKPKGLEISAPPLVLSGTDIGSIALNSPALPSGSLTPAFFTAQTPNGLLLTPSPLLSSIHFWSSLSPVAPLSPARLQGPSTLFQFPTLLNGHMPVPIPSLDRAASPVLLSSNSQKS
# Summary of the method: as §1
# FEV = biological target: T7, FEV (Homo sapiens, UniProt Q99581 1-238); conditions: protein: recombinant; tags: N-terminal GST; dsDNA, one strand shown
# T7 sequence: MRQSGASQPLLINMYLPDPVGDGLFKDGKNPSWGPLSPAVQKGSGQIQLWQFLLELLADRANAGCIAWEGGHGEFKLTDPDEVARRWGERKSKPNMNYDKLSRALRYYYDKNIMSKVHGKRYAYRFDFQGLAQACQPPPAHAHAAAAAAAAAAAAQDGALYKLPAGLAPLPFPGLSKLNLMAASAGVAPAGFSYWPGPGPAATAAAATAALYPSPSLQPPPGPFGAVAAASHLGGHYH
# Summary of the method: as §1
# ETV5 = ETV5 (Homo sapiens, UniProt P41161 1-510); conditions: protein: recombinant; tags: N-terminal GST; dsDNA, one strand shown
# Summary of the method: as §1
# HSF1 = HSF1 (Homo sapiens, UniProt Q00613 1-529); conditions: protein: recombinant; tags: N-terminal GST; chain copies: 3; dsDNA, one strand shown
# Summary of the method: as §1
# SPIC = biological target: T8, SPIC (Homo sapiens, UniProt Q8N5J4 1-248); conditions: protein: recombinant; tags: N-terminal GST; dsDNA, one strand shown
# T8 sequence: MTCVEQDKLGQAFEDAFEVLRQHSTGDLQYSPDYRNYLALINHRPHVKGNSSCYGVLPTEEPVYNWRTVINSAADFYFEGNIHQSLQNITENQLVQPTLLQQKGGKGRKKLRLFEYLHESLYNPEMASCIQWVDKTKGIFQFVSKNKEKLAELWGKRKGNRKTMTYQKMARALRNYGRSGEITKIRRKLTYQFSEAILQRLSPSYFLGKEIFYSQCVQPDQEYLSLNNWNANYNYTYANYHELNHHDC
# Summary of the method: as §1
# ELF4 = ELF4 (Homo sapiens, UniProt Q99607 1-663); conditions: protein: recombinant; tags: N-terminal GST; dsDNA, one strand shown
# Summary of the method: as §1
# ELK4 = biological target: T9, ELK4 (Homo sapiens, UniProt P28324-2 1-405); conditions: protein: recombinant; tags: N-terminal GST; dsDNA, one strand shown
# T9 sequence: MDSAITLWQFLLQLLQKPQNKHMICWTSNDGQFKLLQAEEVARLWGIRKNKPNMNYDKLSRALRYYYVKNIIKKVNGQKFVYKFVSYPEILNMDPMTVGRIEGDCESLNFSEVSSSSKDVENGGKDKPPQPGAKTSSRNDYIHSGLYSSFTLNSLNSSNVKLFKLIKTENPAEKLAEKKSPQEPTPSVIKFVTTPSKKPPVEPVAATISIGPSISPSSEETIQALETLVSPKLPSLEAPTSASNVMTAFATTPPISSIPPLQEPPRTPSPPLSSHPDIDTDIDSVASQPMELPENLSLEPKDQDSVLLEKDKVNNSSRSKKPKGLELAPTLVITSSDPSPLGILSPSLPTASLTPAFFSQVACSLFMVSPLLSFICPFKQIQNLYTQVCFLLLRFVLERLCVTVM
# Summary of the method: as §1
# ETV2 = biological target: T10, ETV2 (Homo sapiens, UniProt O00321 1-342); conditions: protein: recombinant; tags: N-terminal GST; dsDNA, one strand shown
# T10 sequence: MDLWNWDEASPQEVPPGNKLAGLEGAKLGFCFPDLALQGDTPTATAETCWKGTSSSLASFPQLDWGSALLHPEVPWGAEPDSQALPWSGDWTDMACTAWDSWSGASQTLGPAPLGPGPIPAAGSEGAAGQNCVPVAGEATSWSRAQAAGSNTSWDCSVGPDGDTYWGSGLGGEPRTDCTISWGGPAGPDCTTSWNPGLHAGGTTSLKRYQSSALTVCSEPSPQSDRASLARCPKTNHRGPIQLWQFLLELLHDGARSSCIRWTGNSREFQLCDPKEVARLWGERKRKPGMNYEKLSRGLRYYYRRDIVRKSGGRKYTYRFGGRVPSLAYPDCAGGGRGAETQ
# Summary of the method: as §1
# ELF3 = biological target: T11, ELF3 (Homo sapiens, UniProt P78545 1-371); conditions: protein: recombinant; tags: N-terminal GST; dsDNA, one strand shown
# T11 sequence: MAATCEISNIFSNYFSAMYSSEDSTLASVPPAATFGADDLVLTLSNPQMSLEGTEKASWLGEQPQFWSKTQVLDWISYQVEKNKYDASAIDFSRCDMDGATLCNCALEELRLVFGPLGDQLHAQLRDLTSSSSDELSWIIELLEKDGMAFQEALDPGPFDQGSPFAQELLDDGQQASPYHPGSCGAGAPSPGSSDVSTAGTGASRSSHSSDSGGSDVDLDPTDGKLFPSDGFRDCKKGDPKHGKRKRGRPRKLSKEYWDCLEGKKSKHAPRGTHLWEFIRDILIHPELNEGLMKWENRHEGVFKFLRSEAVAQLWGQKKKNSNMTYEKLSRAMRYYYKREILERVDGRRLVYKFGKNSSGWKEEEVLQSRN
# Summary of the method: as §1
# CRX = CRX (Homo sapiens, UniProt O43186 1-299); conditions: protein: recombinant; tags: N-terminal GST; dsDNA, one strand shown
# Summary of the method: as §1
# ETV1 = ETV1 (Homo sapiens, UniProt P50549 1-477); conditions: protein: recombinant; tags: N-terminal GST; dsDNA, one strand shown
# Summary of the method: as §1
# SPIB, sequence (Q01892 whole entry): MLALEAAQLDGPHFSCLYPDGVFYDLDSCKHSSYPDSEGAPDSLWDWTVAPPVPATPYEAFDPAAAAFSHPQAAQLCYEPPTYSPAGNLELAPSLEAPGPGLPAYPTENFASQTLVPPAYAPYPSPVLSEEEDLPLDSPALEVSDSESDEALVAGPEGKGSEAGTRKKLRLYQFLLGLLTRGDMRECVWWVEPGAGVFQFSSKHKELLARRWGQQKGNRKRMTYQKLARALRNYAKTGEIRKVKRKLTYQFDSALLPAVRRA
# CRX, sequence (O43186 whole entry): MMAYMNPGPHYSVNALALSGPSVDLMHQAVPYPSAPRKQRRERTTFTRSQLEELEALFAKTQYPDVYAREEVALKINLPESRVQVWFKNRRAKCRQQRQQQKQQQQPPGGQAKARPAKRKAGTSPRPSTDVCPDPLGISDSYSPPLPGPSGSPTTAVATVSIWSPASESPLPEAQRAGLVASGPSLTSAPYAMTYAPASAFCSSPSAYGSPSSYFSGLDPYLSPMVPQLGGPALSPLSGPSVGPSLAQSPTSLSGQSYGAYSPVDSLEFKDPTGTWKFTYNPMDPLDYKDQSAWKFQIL
# ELF4, sequence (Q99607 whole entry): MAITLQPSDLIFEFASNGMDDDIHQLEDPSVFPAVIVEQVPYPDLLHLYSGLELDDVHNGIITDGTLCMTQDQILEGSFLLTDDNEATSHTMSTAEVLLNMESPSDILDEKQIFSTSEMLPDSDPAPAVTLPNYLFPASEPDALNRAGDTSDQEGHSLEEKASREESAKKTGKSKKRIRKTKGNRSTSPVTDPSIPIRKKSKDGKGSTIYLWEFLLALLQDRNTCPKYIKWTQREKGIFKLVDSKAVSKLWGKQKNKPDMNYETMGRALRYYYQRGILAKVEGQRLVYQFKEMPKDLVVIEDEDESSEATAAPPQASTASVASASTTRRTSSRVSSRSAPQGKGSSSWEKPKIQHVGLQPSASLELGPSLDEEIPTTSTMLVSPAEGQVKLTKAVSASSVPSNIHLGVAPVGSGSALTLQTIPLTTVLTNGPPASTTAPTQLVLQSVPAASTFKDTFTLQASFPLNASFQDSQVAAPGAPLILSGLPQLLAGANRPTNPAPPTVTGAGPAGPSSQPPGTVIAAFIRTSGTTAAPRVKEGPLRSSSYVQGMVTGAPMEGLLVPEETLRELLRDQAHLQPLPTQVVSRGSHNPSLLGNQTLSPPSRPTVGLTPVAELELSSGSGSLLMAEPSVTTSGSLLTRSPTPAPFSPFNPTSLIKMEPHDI
# ELF1, sequence (P32519 whole entry): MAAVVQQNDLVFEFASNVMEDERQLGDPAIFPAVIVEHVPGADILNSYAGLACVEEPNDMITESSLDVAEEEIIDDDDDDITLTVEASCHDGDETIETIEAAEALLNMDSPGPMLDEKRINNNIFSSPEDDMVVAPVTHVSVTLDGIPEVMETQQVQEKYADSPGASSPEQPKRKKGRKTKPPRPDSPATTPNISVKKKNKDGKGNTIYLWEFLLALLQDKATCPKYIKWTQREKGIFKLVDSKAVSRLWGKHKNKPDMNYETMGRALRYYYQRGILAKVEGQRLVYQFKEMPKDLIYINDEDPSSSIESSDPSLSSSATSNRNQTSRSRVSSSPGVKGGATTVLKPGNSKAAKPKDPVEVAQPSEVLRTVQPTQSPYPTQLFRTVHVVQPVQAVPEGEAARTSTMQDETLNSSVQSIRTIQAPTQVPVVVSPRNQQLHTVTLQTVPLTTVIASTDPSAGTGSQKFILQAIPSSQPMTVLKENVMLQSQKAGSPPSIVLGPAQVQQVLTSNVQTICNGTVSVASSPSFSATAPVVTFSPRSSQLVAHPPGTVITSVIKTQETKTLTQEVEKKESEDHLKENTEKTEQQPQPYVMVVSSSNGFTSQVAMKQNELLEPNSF
# ETV5, sequence (P41161 whole entry): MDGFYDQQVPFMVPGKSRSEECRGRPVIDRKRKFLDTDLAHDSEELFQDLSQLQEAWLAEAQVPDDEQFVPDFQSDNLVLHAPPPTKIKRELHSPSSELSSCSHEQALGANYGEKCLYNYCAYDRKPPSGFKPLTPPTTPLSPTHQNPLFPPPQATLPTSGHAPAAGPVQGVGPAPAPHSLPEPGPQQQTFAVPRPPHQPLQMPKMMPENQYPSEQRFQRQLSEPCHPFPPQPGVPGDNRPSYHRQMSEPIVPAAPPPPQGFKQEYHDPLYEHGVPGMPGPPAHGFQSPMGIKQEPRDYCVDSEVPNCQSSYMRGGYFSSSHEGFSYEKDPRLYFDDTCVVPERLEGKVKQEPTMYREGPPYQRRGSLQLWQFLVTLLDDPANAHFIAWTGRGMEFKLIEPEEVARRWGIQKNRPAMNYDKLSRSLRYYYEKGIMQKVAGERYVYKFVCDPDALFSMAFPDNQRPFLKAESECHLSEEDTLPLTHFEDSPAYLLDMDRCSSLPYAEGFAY
# ETV1, sequence (P50549 whole entry): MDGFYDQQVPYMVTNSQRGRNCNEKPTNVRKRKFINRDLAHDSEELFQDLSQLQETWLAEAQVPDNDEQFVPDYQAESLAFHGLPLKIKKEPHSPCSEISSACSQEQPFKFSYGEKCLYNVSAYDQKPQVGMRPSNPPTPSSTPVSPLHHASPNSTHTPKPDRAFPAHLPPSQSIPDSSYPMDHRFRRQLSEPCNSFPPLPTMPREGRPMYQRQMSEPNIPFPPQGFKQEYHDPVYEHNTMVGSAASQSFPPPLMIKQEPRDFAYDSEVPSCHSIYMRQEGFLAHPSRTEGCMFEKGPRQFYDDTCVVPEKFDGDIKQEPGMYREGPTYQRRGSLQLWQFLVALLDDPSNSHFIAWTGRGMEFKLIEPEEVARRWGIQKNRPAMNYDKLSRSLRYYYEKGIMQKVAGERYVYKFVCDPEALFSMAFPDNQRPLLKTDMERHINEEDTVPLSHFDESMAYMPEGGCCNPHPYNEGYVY
# HSF1, sequence (Q00613 whole entry): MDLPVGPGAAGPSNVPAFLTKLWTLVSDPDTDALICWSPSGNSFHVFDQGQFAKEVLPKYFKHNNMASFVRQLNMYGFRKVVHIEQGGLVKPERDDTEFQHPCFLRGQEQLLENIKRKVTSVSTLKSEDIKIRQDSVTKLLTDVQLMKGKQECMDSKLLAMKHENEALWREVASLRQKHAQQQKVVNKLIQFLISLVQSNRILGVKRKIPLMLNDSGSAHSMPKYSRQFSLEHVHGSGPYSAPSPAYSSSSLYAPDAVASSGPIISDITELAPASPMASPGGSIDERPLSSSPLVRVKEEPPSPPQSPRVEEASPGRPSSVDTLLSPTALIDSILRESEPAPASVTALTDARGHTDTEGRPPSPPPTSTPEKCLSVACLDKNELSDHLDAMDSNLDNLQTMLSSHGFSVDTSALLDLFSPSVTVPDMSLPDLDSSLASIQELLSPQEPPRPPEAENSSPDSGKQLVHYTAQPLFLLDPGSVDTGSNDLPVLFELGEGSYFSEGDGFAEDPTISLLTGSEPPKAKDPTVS
sequence,measurement,setting,value
CTCTGG,binding signal,FLI1,"1.31 fold enrichment (6-mer frequency, TF over GST control)"
same,binding signal,ELK1,"1.5 fold enrichment (6-mer frequency, TF over GST control)"
same,binding signal,GABPA,"1.3 fold enrichment (6-mer frequency, TF over GST control)"
same,binding signal,ERG,"1.28 fold enrichment (6-mer frequency, TF over GST control)"
same,binding signal,ELF1,"1.34 fold enrichment (6-mer frequency, TF over GST control)"
same,binding signal,EHF,"1.35 fold enrichment (6-mer frequency, TF over GST control)"
same,binding signal,SPI1,"1.4 fold enrichment (6-mer frequency, TF over GST control)"
same,binding signal,SPIB,"1.12 fold enrichment (6-mer frequency, TF over GST control)"
same,binding signal,ELK3,"1.48 fold enrichment (6-mer frequency, TF over GST control)"
same,binding signal,FEV,"1.33 fold enrichment (6-mer frequency, TF over GST control)"
same,binding signal,ETV5,"1.32 fold enrichment (6-mer frequency, TF over GST control)"
same,binding signal,HSF1,"1.81 fold enrichment (6-mer frequency, TF over GST control)"
same,binding signal,SPIC,"1.25 fold enrichment (6-mer frequency, TF over GST control)"
same,binding signal,ELF4,"1.36 fold enrichment (6-mer frequency, TF over GST control)"
same,binding signal,ELK4,"1.23 fold enrichment (6-mer frequency, TF over GST control)"
same,binding signal,ETV2,"1.09 fold enrichment (6-mer frequency, TF over GST control)"
same,binding signal,ELF3,"1.37 fold enrichment (6-mer frequency, TF over GST control)"
same,binding signal,CRX,"1.35 fold enrichment (6-mer frequency, TF over GST control)"
same,binding signal,ETV1,"1.22 fold enrichment (6-mer frequency, TF over GST control)"
